Consider 34 molecules from paper PMC9911399, “Two distinct binding modes provide the RNA-binding protein RbFox with extraordinary sequence specificity”.

Changes are numbered by the printed parent chain; changes in the protein carry UniProt numbers. In all, about 16,000 sequences were measured (“ka relative to ugcaugu”: median about 0.096, highest 2% from about 0.35 on). What follows is part of a selection rich in the highest values, with near analogues and random picks from the rest.

T1: RBFOX1 RRM RbFoxmut (Fox-RRM*) (Homo sapiens, UniProt Q9NWB1 109-208, R118D;E147R;N151S;E152T)
T1 sequence: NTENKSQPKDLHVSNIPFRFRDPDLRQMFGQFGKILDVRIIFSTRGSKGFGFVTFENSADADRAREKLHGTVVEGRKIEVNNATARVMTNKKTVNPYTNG

B1: CACGUCA (DNA:RNA)
RNA: GGGAGACCGGAAUUCAGAUUGUCCCACGUCAUUAAAUCCCGUCGUAGCCACCA
DNA 1: CAATCTGAATTCCGGTCTCCC
DNA 2: TGGTGGCTACGACGGGATT
B2: CCUUCGA (DNA:RNA)
RNA: B1 RNA with A26C, C27U, G28U, U29C, C30G
DNA 1: CAATCTGAATTCCGGTCTCCC
DNA 2: TGGTGGCTACGACGGGATT
B3: GUGCUCC (DNA:RNA)
RNA: B1 RNA with C25G, A26U, C27G, G28C, A31C
DNA 1: CAATCTGAATTCCGGTCTCCC
DNA 2: TGGTGGCTACGACGGGATT
B4: CUGGGUG (DNA:RNA)
RNA: B1 RNA with A26U, C27G, U29G, C30U, A31G
DNA 1: CAATCTGAATTCCGGTCTCCC
DNA 2: TGGTGGCTACGACGGGATT
B5: CCUGGUG (DNA:RNA)
RNA: B1 RNA with A26C, C27U, U29G, C30U, A31G
DNA 1: CAATCTGAATTCCGGTCTCCC
DNA 2: TGGTGGCTACGACGGGATT
B6: UGGGUCG (DNA:RNA)
RNA: B1 RNA with C25U, A26G, C27G, A31G
DNA 1: CAATCTGAATTCCGGTCTCCC
DNA 2: TGGTGGCTACGACGGGATT
B7: UGGGUGU (DNA:RNA)
RNA: B1 RNA with C25U, A26G, C27G, C30G, A31U
DNA 1: CAATCTGAATTCCGGTCTCCC
DNA 2: TGGTGGCTACGACGGGATT
B8: UGUUGGG (DNA:RNA)
RNA: GGGAGACCGGAAUUCAGAUUGUCCUGUUGGGUUAAAUCCCGUCGUAGCCACCA
DNA 1: CAATCTGAATTCCGGTCTCCC
DNA 2: TGGTGGCTACGACGGGATT
B9: UGGGGGG (DNA:RNA)
RNA: B8 RNA with U27G, U28G
DNA 1: CAATCTGAATTCCGGTCTCCC
DNA 2: TGGTGGCTACGACGGGATT
B10: UGGUCCG (DNA:RNA)
RNA: B8 RNA with U27G, G29C, G30C
DNA 1: CAATCTGAATTCCGGTCTCCC
DNA 2: TGGTGGCTACGACGGGATT
B11: UGUGGUG (DNA:RNA)
RNA: B8 RNA with U28G, G30U
DNA 1: CAATCTGAATTCCGGTCTCCC
DNA 2: TGGTGGCTACGACGGGATT
B12: UGGGGUG (DNA:RNA)
RNA: B8 RNA with U27G, U28G, G30U
DNA 1: CAATCTGAATTCCGGTCTCCC
DNA 2: TGGTGGCTACGACGGGATT
B13: UGGGUUG (DNA:RNA)
RNA: B8 RNA with U27G, U28G, G29U, G30U
DNA 1: CAATCTGAATTCCGGTCTCCC
DNA 2: TGGTGGCTACGACGGGATT
B14: UGGGUCC (DNA:RNA)
RNA: B1 RNA with C25U, A26G, C27G, A31C
DNA 1: CAATCTGAATTCCGGTCTCCC
DNA 2: TGGTGGCTACGACGGGATT
B15: UGGUGUG (DNA:RNA)
RNA: B8 RNA with U27G, G30U
DNA 1: CAATCTGAATTCCGGTCTCCC
DNA 2: TGGTGGCTACGACGGGATT
B16: GGUUCAA (DNA:RNA)
RNA: B8 RNA with U25G, G29C, G30A, G31A
DNA 1: CAATCTGAATTCCGGTCTCCC
DNA 2: TGGTGGCTACGACGGGATT
B17: CCGCUAC (DNA:RNA)
RNA: B1 RNA with A26C, C27G, G28C, C30A, A31C
DNA 1: CAATCTGAATTCCGGTCTCCC
DNA 2: TGGTGGCTACGACGGGATT
B18: UGUACUC (DNA:RNA)
RNA: B8 RNA with U28A, G29C, G30U, G31C
DNA 1: CAATCTGAATTCCGGTCTCCC
DNA 2: TGGTGGCTACGACGGGATT
B19: ACGAAGA (DNA:RNA)
RNA: B1 RNA with C25A, A26C, C27G, G28A, U29A, C30G
DNA 1: CAATCTGAATTCCGGTCTCCC
DNA 2: TGGTGGCTACGACGGGATT
B20: UUCGCAG (DNA:RNA)
RNA: B1 RNA with C25U, A26U, U29C, C30A, A31G
DNA 1: CAATCTGAATTCCGGTCTCCC
DNA 2: TGGTGGCTACGACGGGATT
B21: GACGGCA (DNA:RNA)
RNA: B1 RNA with C25G, U29G
DNA 1: CAATCTGAATTCCGGTCTCCC
DNA 2: TGGTGGCTACGACGGGATT
B22: AUUGGAU (DNA:RNA)
RNA: B8 RNA with U25A, G26U, U28G, G30A, G31U
DNA 1: CAATCTGAATTCCGGTCTCCC
DNA 2: TGGTGGCTACGACGGGATT
B23: CUGUUGU (DNA:RNA)
RNA: B1 RNA with A26U, C27G, G28U, C30G, A31U
DNA 1: CAATCTGAATTCCGGTCTCCC
DNA 2: TGGTGGCTACGACGGGATT
B24: CUGUCGU (DNA:RNA)
RNA: B8 RNA with U25C, G26U, U27G, G29C, G31U
DNA 1: CAATCTGAATTCCGGTCTCCC
DNA 2: TGGTGGCTACGACGGGATT
B25: ACCUGUG (DNA:RNA)
RNA: B8 RNA with U25A, G26C, U27C, G30U
DNA 1: CAATCTGAATTCCGGTCTCCC
DNA 2: TGGTGGCTACGACGGGATT
B26: UGUGUUU (DNA:RNA)
RNA: B8 RNA with U28G, G29U, G30U, G31U
DNA 1: CAATCTGAATTCCGGTCTCCC
DNA 2: TGGTGGCTACGACGGGATT
B27: UGUGUGU (DNA:RNA)
RNA: B8 RNA with U28G, G29U, G31U
DNA 1: CAATCTGAATTCCGGTCTCCC
DNA 2: TGGTGGCTACGACGGGATT
B28: CUGUGUG (DNA:RNA)
RNA: B8 RNA with U25C, G26U, U27G, G30U
DNA 1: CAATCTGAATTCCGGTCTCCC
DNA 2: TGGTGGCTACGACGGGATT
B29: CUGUUUG (DNA:RNA)
RNA: B1 RNA with A26U, C27G, G28U, C30U, A31G
DNA 1: CAATCTGAATTCCGGTCTCCC
DNA 2: TGGTGGCTACGACGGGATT
B30: UGUUUGU (DNA:RNA)
RNA: B8 RNA with G29U, G31U
DNA 1: CAATCTGAATTCCGGTCTCCC
DNA 2: TGGTGGCTACGACGGGATT
B31: UGUUUUU (DNA:RNA)
RNA: B8 RNA with G29U, G30U, G31U
DNA 1: CAATCTGAATTCCGGTCTCCC
DNA 2: TGGTGGCTACGACGGGATT
B32: CCCUGUG (DNA:RNA)
RNA: B8 RNA with U25C, G26C, U27C, G30U
DNA 1: CAATCTGAATTCCGGTCTCCC
DNA 2: TGGTGGCTACGACGGGATT
B33: UGUCCGU (DNA:RNA)
RNA: B8 RNA with U28C, G29C, G31U
DNA 1: CAATCTGAATTCCGGTCTCCC
DNA 2: TGGTGGCTACGACGGGATT
B34: CUGUGUU (DNA:RNA)
RNA: B8 RNA with U25C, G26U, U27G, G30U, G31U
DNA 1: CAATCTGAATTCCGGTCTCCC
DNA 2: TGGTGGCTACGACGGGATT

In the assay the target is T1, RBFOX1 RRM RbFoxmut (Fox-RRM*). Put plainly: EMSA; HiTS-Eq, 1 nM pool, 10 min; buffer printed only for the single-RNA assays: 10 mM Tris pH 7.5, 150 mM NaCl, 3.4 mM EDTA, 0.001% NP-40, 30 C. As to conditions: tags: His6 N-terminal (pET28a); label: 5' 32P. The gist of the method:
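Purified RbFox RRM (wild type or mutant) was equilibrated for 10 min in 50 µL with 1 nM of a 5′-radiolabelled pool of RNA with 7 randomized nucleotides, its flanks annealed to DNA oligonucleotides, across increasing protein concentrations. Free RNA was separated by 8% native PAGE, excised, reverse-transcribed, PCR-barcoded and sequenced on an Illumina HiSeq 2500. Relative association constants came from read-count changes of each variant against the control reaction, normalised to the cognate motif.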
For orientation: A gel shift assay detects complexes by their altered migration in electrophoresis.
On to B1, for which the binding signal was 0.124 KA relative to UGCAUGU.

As to B2, the binding signal is 0.0928 KA relative to UGCAUGU.

As for B3, the binding signal was 0.0573 KA relative to UGCAUGU.

With B4, the binding signal was 0.347 KA relative to UGCAUGU.

In the case of B5, the binding signal is 0.109 KA relative to UGCAUGU.

For B6, the binding signal is 0.375 KA relative to UGCAUGU.

With B7, the binding signal is 0.305 KA relative to UGCAUGU.

In the case of B8, the binding signal is 0.0997 KA relative to UGCAUGU.

B9: the binding signal was 0.0903 KA relative to UGCAUGU.

On to B10, for which the binding signal was 0.265 KA relative to UGCAUGU.

For B11, the binding signal is 0.273 KA relative to UGCAUGU.

For the molecule B12, the binding signal is 0.38 KA relative to UGCAUGU.

Take B13: the binding signal is 0.947 KA relative to UGCAUGU.

Regarding B14, the binding signal was 0.149 KA relative to UGCAUGU.

Take B15: the binding signal was 0.498 KA relative to UGCAUGU.

Regarding B16, the binding signal was 0.0825 KA relative to UGCAUGU.

On to B17, for which the binding signal was 0.129 KA relative to UGCAUGU.

B18: the binding signal was 0.0695 KA relative to UGCAUGU.

For the molecule B19, the binding signal is 0.105 KA relative to UGCAUGU.

On to B20, for which the binding signal was 0.0914 KA relative to UGCAUGU.

Regarding B21, the binding signal is 0.149 KA relative to UGCAUGU.

As for B22, the binding signal is 0.0952 KA relative to UGCAUGU.

Turning to B23, the binding signal was 0.166 KA relative to UGCAUGU.

As to B24, the binding signal was 0.138 KA relative to UGCAUGU.

Consider B25, for which the binding signal is 0.139 KA relative to UGCAUGU.

B26: the binding signal is 0.115 KA relative to UGCAUGU.

In the case of B27, the binding signal is 0.366 KA relative to UGCAUGU.

For the molecule B28, the binding signal was 0.388 KA relative to UGCAUGU.

B29: the binding signal is 0.75 KA relative to UGCAUGU.

As for B30, the binding signal was 0.549 KA relative to UGCAUGU.

As to B31, the binding signal was 0.0878 KA relative to UGCAUGU.

As to B32, the binding signal is 0.138 KA relative to UGCAUGU.

With B33, the binding signal was 0.147 KA relative to UGCAUGU.

Take B34: the binding signal was 0.14 KA relative to UGCAUGU.
